GALR2 ag – agonists of human galanin receptor 2 (GALR2); 140,000 tested, 0.48% active; activation, % (test concentration not listed); GALR2-expressing cells, agonist activation read-out; O43603; in the data active = activation above about 5%, passing the limit was not always enough;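 also: 0% = vehicle buffer wells and 100% = reference agonist at full effect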
Target sequence (O43603 whole entry, looked up): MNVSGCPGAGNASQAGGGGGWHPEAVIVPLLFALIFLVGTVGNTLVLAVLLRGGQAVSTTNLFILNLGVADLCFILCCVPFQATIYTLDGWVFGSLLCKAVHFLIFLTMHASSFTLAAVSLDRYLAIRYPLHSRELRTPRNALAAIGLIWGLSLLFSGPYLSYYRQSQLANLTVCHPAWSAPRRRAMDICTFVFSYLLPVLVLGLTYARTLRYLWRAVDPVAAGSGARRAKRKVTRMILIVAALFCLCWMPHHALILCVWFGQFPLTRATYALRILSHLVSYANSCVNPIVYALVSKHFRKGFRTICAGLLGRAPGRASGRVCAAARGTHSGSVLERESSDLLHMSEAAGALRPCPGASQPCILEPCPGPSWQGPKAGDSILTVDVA
S1P2 agonist – S1P2 (human) receptor agonism. O95136. S1P2-expressing cell line, agonist reporter read-out. activation, % at 4.5 µM. 97,000 tested, 0.46% active. AID 729; in the data active = activation above about 16%;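 also: 0% = vehicle low control and 100% = maximal reference agonist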
S1P2 antag – blocks the human S1P2 receptor. cell-based S1P2 antagonist assay, inhibition at 5 uM. AID 736. inhibition, % at 5 µM. 97,000 tested, 0.21% active; in the data active = inhibition above about 45%;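 also: CRE beta-lactamase reporter cells expressing human S1P2 stimulated with S1P; 0% = agonist at EC80 alone and 100% = agonist plus reference antagonist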
GALR2 blocker – antagonists of human galanin receptor 2 (GALR2). O43603. GALR2-expressing cells, antagonist mode. inhibition, % at 4 µM. 140,000 tested, 0.39% active. AID 828; in the data active = inhibition above about 27%;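 also: cells stimulated with galanin 1-16 at roughly its EC80; 0% = agonist challenge control and 100% = basal control without agonist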
* = called active by the depositor; x = no result given. The list is not random: actives were taken first. Their share in the collection is about 1.2%.

SMILES	GALR2 ag	S1P2 agonist	S1P2 antag	GALR2 blocker
Cc1cc(C)c(C)c(C(=O)CSc2nnc(C)c(=O)[nH]2)c1C	-2	-4	9	-8
CC(C)(C)C(=O)OCCNc1nc(-c2ccccc2)nc2ccccc12	0	x	x	2
C=CCNc1ncnc2c1[nH]c1ccccc12	-2	-2	-5	24
CCN(CC)C(=O)C(=O)N/N=C/c1ccc(C(=O)O)cc1	-1	x	x	-1
CC1CCN(c2ccc(NC(=S)NC(=O)c3ccc(-c4cccc([N+](=O)[O-])c4)o3)cc2)CC1	-2	-4	-16	6
COCCCn1c(=N)c(C(=O)NCc2ccc3c(c2)OCO3)cc2c(=O)n3ccccc3nc21	0	1	-26	7
C=CCSc1cc(C)nc2c(-c3ccc(Cl)cc3)c(C)nn12	0	23*	-35	-9
COc1ccc(-c2cn(-c3ccc(C)cc3)c(=O)n2CC(=O)Nc2cccc(F)c2)cc1	15*	-5	-19	-20
Cc1cccn2c(=O)c(/C=C(\C#N)C(=O)NC3CCS(=O)(=O)C3)c(N3CCC(C(N)=O)CC3)nc12 (stereo not given)	6.3*	x	x	-4
CCCCN(CC)C(=O)Cn1c(=O)sc2ccccc21	-3	-6	-3	8
Clc1ccc2oc(-c3cccnc3NCc3ccccc3)nc2c1	3	25*	-18	-13
O=c1[nH]c(-c2ccccc2F)nc2c1sc(=S)n2Cc1ccccc1	1	x	x	3
CCOC(=O)CCS(=O)(=O)c1nc(-c2ccccc2)cc(C(F)(F)F)n1	3	0	-11	19
CCOC(=O)c1sc(C)c2c1NC1(CCCCC1)NC2=O	19*	17*	-45	-2
CC(=O)N1CCC(O)(c2cccc(C(F)(F)F)c2)CC1	-2	-3	6	8
CCOC(=O)c1c(C)n(C)c2ccc(OC(=O)c3ccco3)cc12	0	-6	-6	7
COc1cccc(-c2cc(C(=O)Nc3cc(C)on3)no2)c1	6.2*	-5	8	-6
O=[N+]([O-])c1c(NCCCO)cc(Sc2ccc(Cl)cc2)c2nonc12	5.0*	x	x	8
COc1ccc(C(=O)c2sc(NC(C)C)nc2N)cc1OC	-3	-2	8	2
O=c1c(-c2nc3ccccc3s2)cccn1Cc1ccc(Cl)c(Cl)c1	12*	109*	-117	-13
CCOC(=O)N1CCN(C(=O)c2ccccc2NC(=O)c2ccc(F)cc2)CC1	1	x	x	-16
O=C1/C(=C/c2ccco2)N=C(N2CCCCC2)N1c1ccccc1	1	x	x	8
O=C(Nc1ccc(N2CCOCC2)cc1)Nc1ccc2nc(-c3ccco3)c(-c3ccco3)nc2c1	0	0	-8	32*
N#C/C(=C\c1c[nH]c2ccccc12)C(=O)Nc1ncc(Cc2ccc(Cl)cc2Cl)s1	6.4*	x	x	-10
O=C(N/N=C\c1cc(Br)ccc1O)c1ccc(S(=O)(=O)N2CCCCC2)cc1	6.1*	x	x	22
SMILES	GALR2 ag	S1P2 agonist	S1P2 antag	GALR2 blocker
COc1ccc(Br)cc1/C(C)=N/NC1=NCCN1	-3	-1	16	13
N#C/C(=C/c1ccc(N2CCCCCC2)o1)c1ccc(F)cc1	-2	-9	80*	37*
COc1cc(-c2nn3c(Cc4ccccc4)nnc3s2)cc(OC)c1OC	1	21*	-53	-31
O=c1cc(CNCCCO)c2ccccc2[nH]1	0	23*	-8	-1
COc1ccccc1OCC(=O)OC/C(O)=C(\C#N)c1nc2ccccc2[nH]1	-1	x	x	-3
Cc1ccc(NC2=C/C(=N/S(=O)(=O)c3cccs3)c3ccccc3C2=O)cc1	2	x	x	3
O=C(NC1CCCC1)C(c1ccsc1)N(CCc1ccccc1)C(=O)Cc1cccs1 (stereo not given)	6.0*	x	x	4
COC(=O)C1C(O)=C(C=NCC(C)N=CC2=C(O)C(C(=O)OC)C(C)(C)CC2=O)C(=O)CC1(C)C (stereo not given)	0	-8	9	6
COc1ccc2c(c1)[nH]c1c(=O)n(Cc3ccco3)cnc12	-3	-6	-26	11
CCCCn1cnc2c([nH]c3ccccc32)c1=O	0	-4	9	1
Cc1cc(C)n(-c2nc(NCCCO)c3c4c(sc3n2)CCCC4)n1	36*	0	4	-26
COC(=O)C1CCCN1S(=O)(=O)c1ccc2ccccc2c1 (stereo not given)	-1	-5	9	-5
CCN1CCN(c2nc(N)c([N+](=O)[O-])c(Nc3cccc(C)c3)n2)CC1	1	x	x	-1
OCCN(CCO)Cc1csc2ccccc12	1	x	x	1
CCOC(=O)C1=C(O)/C(=C/c2ccc(OCC(=O)O)c(OC)c2)SC1=Nc1ccc(OCC)cc1	0	x	x	9
Cc1ccc(/C=C2/NC(=O)N(Cc3ccc(Br)cc3)C2=O)o1	6.1*	x	x	22
CC(C)c1ccc(NC(=O)CSc2ncccc2C(=O)Oc2cccc([N+](=O)[O-])c2)cc1	0	x	x	-3
O=C(CC12CCC(CC1)C2)NCc1ccc2c(c1)OCO2	-1	-7	-20	-1
COc1ccc(-c2csc(-c3cc4ccccc4oc3=N)n2)cc1	3	x	x	15
C=CCn1c(=N)c(C(=O)NCCCOC)cc2c(=O)n3cc(C)ccc3nc21	16*	19*	-38	-14
Cn1c(=O)[nH]c(=O)c2[nH]c(N(Cc3ccccc3)Cc3ccccc3)nc21	1	5	56*	-21
CCOC(=O)N1CCC(NC(=O)CNS(=O)(=O)c2ccc(Br)s2)CC1	-3	-7	15	9
COc1cc2c(cc1OC)-c1cc(N3CCCCCC3)nc(=O)n1CC2	0	36*	-26	-6
CNS(=O)(=O)c1ccc(C)c(S(=O)(=O)NC)c1	0	x	x	1
CCOC(=O)C1=C(O)/C(=C/c2cc(OC)c(O)c(OC)c2)SC1=Nc1ccc(OC)cc1	7.3*	x	x	6
SMILES	GALR2 ag	S1P2 agonist	S1P2 antag	GALR2 blocker
Cn1c(-c2cc3ccc(OC(=O)C(C)(C)C)cc3oc2=O)nc2ccccc21	46*	34*	2	21
COc1cc(C(=O)O/N=C2/C=C(C)C(=O)C=C2C)cc(OC)c1OC	1	x	x	-4
Cc1ccc(-n2ncc3c(N4CCN(c5ccccc5)CC4)ncnc32)c(C)c1	0	-4	60*	8
Clc1ccc(N2N=C(c3cccs3)CC2c2ccco2)cc1 (stereo not given)	70*	102*	-78	-5
N#Cc1cc2c(nc1SCC(=O)N1CCCCC1)CCCC2	1	32*	17	0
CCOC(=O)c1sc2ccc(S(=O)(=O)N3CC(C)CC(C)C3)cc2c1N (stereo not given)	-2	x	x	11

Compound activity (PubChem BioAssay)
